Results as given in article PMC5540273 (PLoS ONE, 2017).
Where two headings read alike, the source gives them in different places.

Assays:
[1] = system: ADCK4; details: concentration: 1 μM, replicates: in singlicate; n = 1
[2] = system: AKT1; details: concentration: 1 μM, replicates: in singlicate; n = 1
[3] = system: AKT2; details: n = 1
[4] = system: AKT3; details: concentration: 1 μM, replicates: in singlicate; n = 1
[5] = system: ALK; details: concentration: 1 μM, replicates: in singlicate; n = 1
[6] = system: T1, AMPK-alpha1; details: concentration: 1 μM, replicates: in singlicate; n = 1
T1 construct: gene PRKAA1

[7] = system: T2, AMPK-alpha2; details: concentration: 1 μM, replicates: in singlicate; n = 1
T2 construct: gene PRKAA2

[8] = system: ANKK1; details: concentration: 1 μM, replicates: in singlicate; n = 1
[9] = system: T3, ARK5; details: concentration: 1 μM, replicates: in singlicate; n = 1
T3 construct: gene NUAK1

[10] = system: T4, ASK1; details: concentration: 1 μM, replicates: in singlicate; n = 1
T4 construct: gene MAP3K5

[11] = system: T5, ASK2; details: concentration: 1 μM, replicates: in singlicate; n = 1
T5 construct: gene MAP3K6

[12] = system: AURKA; details: concentration: 1 μM, replicates: in singlicate; n = 1
[13] = system: AURKB; details: concentration: 1 μM, replicates: in singlicate; n = 1
[14] = system: AURKC; details: concentration: 1 μM, replicates: in singlicate; n = 1
[15] = system: AXL; details: concentration: 1 μM, replicates: in singlicate; n = 1
[16] = system: T6, BIKE; details: concentration: 1 μM, replicates: in singlicate; n = 1
T6 construct: gene BMP2K

[17] = system: BLK; details: concentration: 1 μM, replicates: in singlicate; n = 1
[18] = system: BMPR1A; details: concentration: 1 μM, replicates: in singlicate; n = 1
[19] = system: BMPR1B; details: concentration: 1 μM, replicates: in singlicate; n = 1
[20] = system: BMPR2; details: concentration: 1 μM, replicates: in singlicate; n = 1
[21] = concentration: 1 μM, replicates: in singlicate
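Also: KINOMEscan kinase panel screen.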

Fc1ccc(-c2ncn(C3CCNCC3)c2-c2ccnc(Oc3ccc(-c4ccccc4)cc3)n2)cc1 [SB-245391]
%Inh [1]: 0%
%Inh [2]: 20%
%Inh [3, 21]: 31%
%Inh [4]: 15%
%Inh [5]: 39%
%Inh [6]: 7%
%Inh [7]: 20%
%Inh [8]: 7%
%Inh [9]: 1%
%Inh [10]: 23%
%Inh [11]: 12%
%Inh [12]: 53%
%Inh [13]: 39%
%Inh [14]: 0%
%Inh [15]: 18%
%Inh [16]: 0%
%Inh [17]: 20%
%Inh [18]: 18%
%Inh [19]: 2%
%Inh [20]: 46%

COc1cc2c(cc1OCCN1CCNCC1)ncc1c3ccc(C#N)cc3[nH]c21
%Inh [1]: 5%
%Inh [2]: 0%
%Inh [3, 21]: 0%
%Inh [4]: 0%
%Inh [5]: 26%
%Inh [6]: 15%
%Inh [7]: 4%
%Inh [8]: 37%
%Inh [9]: 22%
%Inh [10]: 0%
%Inh [11]: 16%
%Inh [12]: 21%
%Inh [13]: 65%
%Inh [14]: 9%
%Inh [15]: 32%
%Inh [16]: 97.8%
%Inh [17]: 0%
%Inh [18]: 12%
%Inh [19]: 22%
%Inh [20]: 19%

Cc1ccc(F)c(C(=O)Nc2cccc(-c3nn4ccccc4c3-c3ccnc(Nc4cccc(F)c4)n3)c2)c1F [GSK361061]
%Inh [1]: 37%
%Inh [2]: 0%
%Inh [3, 21]: 7%
%Inh [4]: 0%
%Inh [5]: 7%
%Inh [6]: 8%
%Inh [7]: 17%
%Inh [8]: 33%
%Inh [9]: 20%
%Inh [10]: 2%
%Inh [11]: 27%
%Inh [12]: 29%
%Inh [13]: 4%
%Inh [14]: 59%
%Inh [15]: 56%
%Inh [16]: 35%
%Inh [17]: 91.3%
%Inh [18]: 10%
%Inh [19]: 0%
%Inh [20]: 8%

CN1CCN(CCCNc2nccc(-c3c(-c4ccc(F)cc4)nn4cc(C(F)(F)F)ccc34)n2)CC1 [GW621581]
%Inh [1]: 97.1%
%Inh [2]: 0%
%Inh [3, 21]: 0%
%Inh [4]: 0%
%Inh [5]: 9%
%Inh [6]: 0%
%Inh [7]: 19%
%Inh [8]: 0%
%Inh [9]: 21%
%Inh [10]: 6%
%Inh [11]: 0%
%Inh [12]: 0%
%Inh [13]: 11%
%Inh [14]: 0%
%Inh [15]: 10%
%Inh [16]: 11%
%Inh [17]: 50%
%Inh [18]: 0%
%Inh [19]: 0%
%Inh [20]: 0%

CCc1ccc(-c2ccc3c(c2)-c2c(cnn2C)S(=O)(=O)N3C)cc1
%Inh [1]: 0%
%Inh [2]: 0%
%Inh [3, 21]: 0%
%Inh [4]: 0%
%Inh [5]: 0%
%Inh [6]: 0%
%Inh [7]: 0%
%Inh [8]: 0%
%Inh [9]: 0%
%Inh [10]: 0%
%Inh [11]: 0%
%Inh [12]: 14%
%Inh [13]: 0%
%Inh [14]: 35%
%Inh [15]: 8%
%Inh [16]: 0%
%Inh [17]: 0%
%Inh [18]: 0%
%Inh [19]: 0%
%Inh [20]: 0%

COc1cc(Nc2nccc(-c3c(-c4cccc(NC(=O)c5c(F)cccc5F)c4)nn4ncccc34)n2)cc(OC)c1OC [GSK327238]
%Inh [1]: 93.7%
%Inh [2]: 0%
%Inh [3, 21]: 11%
%Inh [4]: 17%
%Inh [5]: 20%
%Inh [6]: 9%
%Inh [7]: 48%
%Inh [8]: 29%
%Inh [9]: 97.4%
%Inh [10]: 0%
%Inh [11]: 8%
%Inh [12]: 99.1%
%Inh [13]: 92.5%
%Inh [14]: 70%
%Inh [15]: 91.3%
%Inh [16]: 7%
%Inh [17]: 99.6%
%Inh [18]: 3%
%Inh [19]: 0%
%Inh [20]: 0%

O=C(O)C(F)(F)F.O=C(O)C(F)(F)F.O=c1[nH]ccc2nc(N[C@@H]3CCCNC3)nc(Nc3ccc(S(=O)(=O)N4CCOCC4)cc3)c12 [GSK2177277]
%Inh [1]: 0%
%Inh [2]: 0%
%Inh [3, 21]: 0%
%Inh [4]: 0%
%Inh [5]: 97.4%
%Inh [6]: 97.6%
%Inh [7]: 98.1%
%Inh [8]: 98.1%
%Inh [9]: 100%
%Inh [10]: 0%
%Inh [11]: 19%
%Inh [12]: 96.8%
%Inh [13]: 97.6%
%Inh [14]: 100%
%Inh [15]: 99.9%
%Inh [16]: 100%
%Inh [17]: 95.6%
%Inh [18]: 0%
%Inh [19]: 90.8%
%Inh [20]: 98.6%

Cn1cc(-c2[nH]c3cc(NC(=O)[C@H](N)C4CCCCC4)cc4c3c2C=NNC4=O)cn1
%Inh [1]: 0%
%Inh [2]: 60%
%Inh [3, 21]: 45%
%Inh [4]: 36%
%Inh [5]: 91.3%
%Inh [6]: 94.1%
%Inh [7]: 81%
%Inh [8]: 95.7%
%Inh [9]: 92.2%
%Inh [10]: 0%
%Inh [11]: 0%
%Inh [12]: 100%
%Inh [13]: 99.7%
%Inh [14]: 99.3%
%Inh [15]: 99.9%
%Inh [16]: 100%
%Inh [17]: 99.5%
%Inh [18]: 19%
%Inh [19]: 87%
%Inh [20]: 22%

COCCOCCOc1cc2ncc3c4ccc(C#N)cc4[nH]c3c2cc1OC
%Inh [1]: 0%
%Inh [2]: 5%
%Inh [3, 21]: 0%
%Inh [4]: 0%
%Inh [5]: 0%
%Inh [6]: 30%
%Inh [7]: 1%
%Inh [8]: 63%
%Inh [9]: 12%
%Inh [10]: 6%
%Inh [11]: 0%
%Inh [12]: 51%
%Inh [13]: 83%
%Inh [14]: 62%
%Inh [15]: 44%
%Inh [16]: 100%
%Inh [17]: 21%
%Inh [18]: 0%
%Inh [19]: 0%
%Inh [20]: 0%

CCn1c(-c2nonc2N)nc2c(C#CC(C)(C)O)ncc(OCCCCN)c21.O=C(O)C(F)(F)F.O=C(O)C(F)(F)F [GSK507274]
%Inh [1]: 13%
%Inh [2]: 93.5%
%Inh ([3]; 1 µM): 99.1%
%Inh [4]: 72%
%Inh [5]: 28%
%Inh [6]: 1%
%Inh [7]: 0%
%Inh [8]: 0%
%Inh [9]: 50%
%Inh [10]: 0%
%Inh [11]: 16%
%Inh [12]: 0%
%Inh [13]: 38%
%Inh [14]: 9%
%Inh [15]: 0%
%Inh [16]: 26%
%Inh [17]: 8%
%Inh [18]: 14%
%Inh [19]: 0%
%Inh [20]: 12%
